We go through 19 compounds from PubChem BioAssay (NCATS).

Values joined by “and” are separate entries in the source; they are usually repeats but may differ in a detail not shown here. Equal entries are not always repeated. Active and inactive are the calls of the source. A call without a number means that no potency is given here. The call rests on the fitted dose curve; in most records, active means well fitted activation curve with a large enough effect; inconclusive means small, poorly fitted or top-dose-only effect; inactive means flat fitted curve, though single readings scatter.
Potency means the concentration at half of the fitted maximal effect.

This assay in a line: Cellular Toxicity (caspase-3) SK-N-SH (AID 661). The note with it: SK-N-SH caspase-3 activation, qHTS; series mostly up to 91.7 µM. The text has this: NIH Chemical Genomics Center [NCGC]
NIH Molecular Libraries Screening Centers Network [MLSCN]
National Institutes of Environmental Health Sciences [NIEHS]
National Toxicology Program [NTP]
We have developed a 1536-well cell-based assay for quantitative high throughput screening (qHTS) against a number of cell lines to determine in vitro caspase 3/7 activity of small molecules. This particular assay uses the SK-N-SH cell line which is derived from human neuroblastoma.
NCGC Assay Protocol Summary:
The Caspase-Glo 3/7 assay (Promega) is a homogeneous method to measure caspase-3 and caspase-7 activities in cultured cells. The quantitation of caspase 3/7 activity is based on the cleavage of a peptide-aminoluciferin substrate. After caspase cleaves the substrate the free aminoluciferin is liberated and serves as the substrate of luciferase, which generates the light. The luminescent signal is proportional to amount of caspase 3/7 activity present.
Using the Caspase-Glo 3/7 assay, the amount of caspase 3/7 activity was measured in the SK-N-SH cell line with complete culture medium following compound treatment for 16 hours. The assay was performed in opaque white 1536-well plates. In the screen, tamoxifen and staurosporine were used as positive controls. Library compounds were measured for their ability to cause the activation of caspase 3/7 in the cell line, as reflected by an increase in luminescence signal, in a concentration-dependent manner. Data were normalized to the controls for basal activity (DMSO only) and 100% stimulation (10 uM staurosporine). AC50 values were determined from concentration-response data modeled with the standard Hill equation.
qHTS protocol for caspase 3/7 assay in SK-N-SH cells
[Step] [Parameter] [Value] [Description]
1. Reagent; 5 uL; 1500 SK-N-SH cells/well
2. Time; 5 hr; 37 °C incubation
4. Controls; 23 nL; Tamoxifen 0.23 uM to 100 uM & staurosporine 1.4 pM to 100 uM
5. Time; 16 hr; 37 °C incubation
6. Reagent; 5 uL; Caspase-Glo 3/7 reagent
7. Time; 1 hr; Room Temperature
8. Detection; Luminescence; Viewlux plate reader
Keywords: caspase 3/7, apoptosis, SK-N-SH cell line, luminescence, NTPHTS, NTPHTS_NCGC, NIEHS, EPA, DSSTox, MLSMR, MLSCN, NIH Roadmap, qHTS, NCGC
For orientation: Quantitative high-throughput screening tests each substance at several concentrations.
On to `Cc1cn([C@H]2C[C@H](N=[N+]=[N-])[C@@H](CO)O2)c(=O)[nH]c1=O`, for which the Potency entry is “inactive”.

On to `Cn1c(=O)c2[nH]cnc2n(C)c1=O`, for which the Potency result is “inactive”.

Take `Nc1c2c(nc3ccccc13)CCCC2`: the Potency result is “inactive”.

Take `O=c1[nH]cc(F)c(=O)[nH]1`: the Potency entry is “inactive”.

Consider `Cc1cn([C@H]2C=C[C@@H](CO)O2)c(=O)[nH]c1=O`, for which the Potency result is “inactive”.

`N[C@@H](Cc1c[nH]c2ccc(O)cc12)C(=O)O`: the Potency entry was “inactive”.

`Cc1ccc(-c2cc(C(F)(F)F)nn2-c2ccc(S(N)(=O)=O)cc2)cc1`: the Potency entry was “inactive”.

Turning to `NS(=O)(=O)c1cc2c(cc1Cl)NCNS2(=O)=O`, the Potency entry is “inactive”.

Regarding `NCCS(=O)(=O)O`, the Potency result is “inactive”.

As for `COc1cc2c(c(OC)c1OC)-c1ccc(OC)c(=O)cc1[C@@H](NC(C)=O)CC2`, the Potency was 200 nM (active) and 251 nM (active).

For the compound `CC(C)NCC(O)c1ccc(O)c(O)c1` (centres undefined), the Potency result is “inactive”.

For `COc1ccc(CCN(C)CCCC(C#N)(c2ccc(OC)c(OC)c2)C(C)C)cc1OC` (centres undefined), the Potency result was “inactive”.

As for `Nc1ccn([C@H]2CC[C@@H](CO)O2)c(=O)n1`, the Potency entry was “inactive”.

For `CC(C)C(=O)Nc1ccc([N+](=O)[O-])c(C(F)(F)F)c1`, the Potency result is “inactive”.

As for `COc1ccc2[nH]cc(CCNC(C)=O)c2c1`, the Potency result is “inactive”.

Take `COc1ccc2c(c1)c(CC(=O)O)c(C)n2C(=O)c1ccc(Cl)cc1`: the Potency entry is “inactive”.

In the case of `CCC1(c2ccccc2)C(=O)NCNC1=O`, the Potency result is “inactive”.

As to `Cn1c(=O)c2c(ncn2C)n(C)c1=O`, the Potency entry is “inactive”.

`O=c1c(-c2ccc(O)cc2)coc2cc(O)cc(O)c12`: the Potency entry was “inactive”.
